Assay outcomes (PubChem)
This is a sample that favours compounds with a hit; in the whole collection about 3.3% have one here.
NPSR antagonist: antagonists of human neuropeptide S receptor cAMP signaling. Potency, µM (series often up to 38.3 µM), inactives show top-dose activity change, negative = inhibition, hits mostly inhibitors. CHO-NPSR cells, cAMP TR-FRET, antagonist mode. 220,000 compounds, 1% hits; note: potency is the fitted concentration of half-maximal effect; % is set by controls: 0 for no effect and ±100 for the full control effect; nearly all actives have a fitted effect of over 50% in size
Target sequence (Q6W5P4 whole entry, looked up): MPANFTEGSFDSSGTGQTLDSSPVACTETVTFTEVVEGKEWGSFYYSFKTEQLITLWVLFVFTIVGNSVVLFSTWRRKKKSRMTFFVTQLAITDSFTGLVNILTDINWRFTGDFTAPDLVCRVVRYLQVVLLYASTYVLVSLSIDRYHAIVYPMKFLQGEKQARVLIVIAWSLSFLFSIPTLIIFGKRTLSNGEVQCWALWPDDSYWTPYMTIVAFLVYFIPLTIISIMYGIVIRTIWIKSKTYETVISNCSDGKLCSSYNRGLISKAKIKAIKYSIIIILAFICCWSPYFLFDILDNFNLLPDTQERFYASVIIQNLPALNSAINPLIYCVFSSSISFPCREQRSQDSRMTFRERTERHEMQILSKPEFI
12-hLO inh: blocks human 12-lipoxygenase activity; Potency, µM (series often up to 57.1 µM), without a hit: top-dose activity change, negative = inhibition, usual class: inhibitors; P18054; purified 12-hLO, xylenol orange hydroperoxide absorbance; 150,000 compounds, 0.12% hits; AID 1452; note: potency is the fitted concentration of half-maximal effect; % is set by controls: 0 for no effect and ±100 for the full control effect; nearly all actives have a fitted effect of over 55% in size
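Xylenol orange chromogenic assay: hydroperoxide from 12hLO oxidises Fe(II), giving red-shifted Fe(III)-XO absorbance. Conditions: 150 nM enzyme, 40 uM arachidonic acid, 25 mM Hepes pH 7.0, 0.01% Triton X-100, 30 min, room temperature.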
IMPase inh: IMPase inhibition in cells; P97697; CHO-M1 cells, IP1 accumulation, HTRF TR-FRET ratio; inhibition (IP1 accumulation), % at 46.1 µM; 120,000 tested, under 10 active; AID 901; active = well fitted curve in the direction sought with a large enough effect in the signal ratio, not every such curve was filed as active; inconclusive = small, poorly fitted or top-dose-only effect, or a change in a side signal; inactive = no such curve, though single readings can be large or run the other way; the % refers to the signal ratio;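 note: cells stimulated with carbachol in lithium chloride buffer; plate controls were DMSO basal wells for no effect and reference inhibitor wells for full effect; higher means more IMPase inhibition seen as more IP1 and lower FRET ratio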
Target sequence (P97697 whole entry, looked up): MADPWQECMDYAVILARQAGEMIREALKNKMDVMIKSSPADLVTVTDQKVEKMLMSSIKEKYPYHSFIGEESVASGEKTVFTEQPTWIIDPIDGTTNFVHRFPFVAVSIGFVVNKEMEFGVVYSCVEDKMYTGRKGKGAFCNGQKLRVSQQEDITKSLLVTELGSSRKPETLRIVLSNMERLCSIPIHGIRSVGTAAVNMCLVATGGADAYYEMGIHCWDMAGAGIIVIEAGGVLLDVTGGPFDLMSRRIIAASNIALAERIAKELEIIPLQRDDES
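The IP-One HTRF competitive assay in carbachol-stimulated CHO-M1 cells quantifies cellular IP1. Compounds spanned up to 46 uM final, and activity is expressed as AC50 from concentration-response fits of the ratio and donor data.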
HTT cytoprotect: Huntington cell model cytoprotection by ATP luminescence; PC12 HTT-Q103 induced, cytoprotection, ATP luminescence, 40 h; Potency, µM (highest dose often 56.4 µM), without a hit: cytoprotection (ATP increase), most hits filed as activators; 230,000 compounds, 0.14% hits; note: potency is the fitted concentration of half-maximal effect; % of control where 0% means no effect; nearly all actives have a fitted effect of over 45% in size
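Huntington model: PC12 line, ecdysone-inducible HTTQ103 exon1–GFP, tebufenozide 100 nM. Test articles in a dose series. Endpoint luminescence from cellular ATP.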
PNC inhibitor: inhibitors of perinucleolar compartment assembly; PC3M PTB-GFP, PNC prevalence imaging, 16 h; active compounds read low; activity change (PNC), negative = inhibition, % at 10 µM; 140,000 compounds, 3.1% hits;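 active = readout at or below -70, meaning at least 70% loss of cells showing the perinucleolar compartment, a nuclear body marking cancer cells; inconclusive = readout between -30 and a set limit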;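 note: plate controls were DMSO wells for no effect and camptothecin positive control wells for full effect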
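Read-out is percentage of cells bearing a perinucleolar compartment, from automated 20x imaging of fixed, Hoechst-stained PC3M PTB-GFP cells. Cells were seeded 4 h, then exposed 16 h to compound (23 nl of library stock) in duplicate plates.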
HTT aggregate: mutant huntingtin aggregation inhibition. PC12 HttQ103-GFP aggregates, Acumen cytometry, 40 h. Potency, µM (highest dose often 46.1 µM), inactives show at the top dose activity change, negative = inhibition, most hits filed as inhibitors. 220,000 compounds, 1.1% hits; note: potency is the fitted concentration of half-maximal effect; % is set by controls: 0 for no effect and ±100 for the full control effect; nearly all actives have a fitted effect of over 60% in size
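Multiplexed with ATP-based cell death, this channel scores GFP aggregates in PC12 cells expressing inducible HTTex1-Q103-GFP. Induction used 100 nM tebufenozide; compounds were tested in concentration series.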
Numbers without * were called inactive; [ ] = dose if it differs, or a comment. Unless noted, calls come from the whole dose curve; as a rule, active = well fitted curve in the direction sought with a large enough effect; inconclusive = small, poorly fitted or top-dose-only effect, or another doubt; inactive = no such curve, though single readings can be large; an effect the other way counts as inactive or inconclusive.

For N#Cc1cccc(-c2nc3cnc(Nc4ccccc4)nc3n(C[C@H]3CCCO3)c2=O)c1 the results were 12-hLO inh 0% and HTT cytoprotect -2%.
`O=C1c2ccccc2-c2n[nH]c(=O)c3ccc(N4CCCCC4)c1c23` gave NPSR antagonist -13%, HTT cytoprotect -133% and HTT aggregate 20µM*.
Screening CC1CC2(C)Oc3ccccc3C3OCC1(COC(=O)Nc1ccccc1)C(C)C32 (stereo not drawn) returned 12-hLO inh -6%, IMPase inh 7 and HTT cytoprotect -13%[1.9 µM].
`Cc1ccnc(NC(=S)NC(=O)c2cncc(Br)c2)c1` gave NPSR antagonist -2%, 12-hLO inh -1%, HTT cytoprotect 21%[10 µM], PNC inhibitor -100* and HTT aggregate 8%.
For N=c1ccn(Cc2ccc(Cl)c(Cl)c2)cc1 the results were NPSR antagonist -13%[46.1 µM], 12-hLO inh 6%, IMPase inh 10, HTT cytoprotect -93%[0.074 µM], PNC inhibitor 25 and HTT aggregate 2µM*.
Cc1cc2c(nc1C)CCCCN2C[C@H](C)O/N=C\[C@@H](C)[C@H](OCc1ccccc1)C(C)C was read as HTT cytoprotect -1%[10 µM].
`Cc1ccc(C(=O)Nc2ccc(Br)cc2)cc1S(=O)(=O)NCc1ccccc1` gave IMPase inh 19.
Screening CC(=O)Nc1ccc(OC(C)=O)cc1 returned HTT cytoprotect 10% and HTT aggregate 10%.
`Fc1ccc(-c2nnc(CN3CCC(c4nc5ccccc5s4)CC3)o2)cc1` gave NPSR antagonist -9%[46.1 µM], 12-hLO inh 0%, IMPase inh 19, HTT cytoprotect -20%, PNC inhibitor 32 and HTT aggregate 11µM*.
For COc1ccccc1C1CC(c2cccs2)=Nc2ccccc2S1 (stereo not drawn) the results were NPSR antagonist -28%[46.1 µM], 12-hLO inh -13%, IMPase inh 6, HTT cytoprotect 2%, PNC inhibitor 13 and HTT aggregate 8%.
COc1ccc(CN2CCCC(C(=O)N3CCCC3)C2)cc1 (stereo not drawn) was read as NPSR antagonist -7%[46.1 µM], 12-hLO inh -7%, IMPase inh 2, HTT cytoprotect -14%[0.074 µM], PNC inhibitor 54 and HTT aggregate 27%.
Screening Cc1cc(C(=O)N/N=C/c2cc(Br)cc(Br)c2OC(=O)c2ccccc2)n[nH]1 returned NPSR antagonist -53%, 12-hLO inh -4%, HTT cytoprotect 0%[10 µM], PNC inhibitor inconclusive and HTT aggregate 4.5µM*.
Screening Cc1cccc(NS(=O)(=O)c2ccc(NC(=O)CN(c3cc([N+](=O)[O-])ccc3C)S(C)(=O)=O)cc2)c1 returned NPSR antagonist -46%, 12-hLO inh -8%, PNC inhibitor -113* and HTT aggregate inconclusive.
Screening C[C@@]12CC[C@@H]3c4ccc(O)cc4C[C@H](CCCCCCCCCS(=O)CCCC(F)(F)C(F)(F)F)[C@H]3[C@@H]1CC[C@@H]2O (stereo partly drawn) returned 12-hLO inh -5%, IMPase inh 2 and HTT cytoprotect -3%.
Screening C=CCN=C1CC(C)(C)C(C(=O)OC)C(O)=C1C(=O)CCC (stereo not drawn) returned NPSR antagonist 2%.
Screening COc1cc(NC(=S)NCc2cccnc2)cc(OC)c1 returned NPSR antagonist 24%, 12-hLO inh -2%, PNC inhibitor -92* and HTT aggregate -10%.
`CN=CC1=C(O)CC(C)(C)CC1=O` gave NPSR antagonist -8%[46.1 µM], 12-hLO inh -5%, IMPase inh 8, HTT cytoprotect -16%[0.074 µM], PNC inhibitor -16 and HTT aggregate 20%.
Screening O=[N+]([O-])c1ccc(-c2nc(-c3ccc(F)cc3)c(-c3ccncc3)[nH]2)cc1 returned NPSR antagonist 7.9µM*, 12-hLO inh -7% and IMPase inh 1.
`CCC(=O)Nc1nnc(C)s1` gave NPSR antagonist 8%, 12-hLO inh 3%, IMPase inh 2, HTT cytoprotect 12%[10 µM], PNC inhibitor -106* and HTT aggregate 14%.
For CC(=O)N1C2(C=CC1(C)C(=O)NCc1ccc(C)o1)CCCCC2 (stereo not drawn) the results were 12-hLO inh -3% and HTT cytoprotect -27%.
`Cc1ccc2[nH]c3c(N4CCc5ccccc5C4)ncnc3c2c1` gave NPSR antagonist inconclusive, 12-hLO inh -10%, IMPase inh 18, HTT cytoprotect -85%, PNC inhibitor -23 and HTT aggregate 3.5µM*.
`Cc1ccc(N(C)C(=O)N2CCN(S(=O)(=O)c3ccc4ccccc4c3)CC2)cc1` gave NPSR antagonist -20%[46.1 µM], 12-hLO inh -5%, IMPase inh -4, HTT cytoprotect 11%[10 µM], PNC inhibitor -1 and HTT aggregate 11µM*.
For CCCCCCCCCCC/C=C\C/C=C\CCCC(=O)O the results were 12-hLO inh 1% and HTT cytoprotect -7%.
For Cc1ccc(Nc2nc3nonc3[nH]c2=O)cc1C the results were NPSR antagonist -1%[46.1 µM], 12-hLO inh -6%, IMPase inh -10, HTT cytoprotect -70%[10 µM], PNC inhibitor -27 and HTT aggregate inconclusive.
COC(=O)CSc1nc2[nH]ncc2c(=O)[nH]1 was read as NPSR antagonist 9%, HTT cytoprotect -15%[10 µM] and HTT aggregate 9%.
Screening CN(C)Cc1ccccc1-c1ccc2ncnc(NC3CCNCC3)c2c1 returned 12-hLO inh 6% and HTT cytoprotect 26%.
Screening COc1ccc(N(C(=O)CCl)C(C(=O)NCCc2ccccc2)c2cccs2)cc1 (stereo not drawn) returned NPSR antagonist inconclusive, 12-hLO inh -4%, HTT cytoprotect -84%[10 µM], PNC inhibitor -3 and HTT aggregate 2.2µM*.
Cc1cccc(C(=O)Nc2scc(CC(C)C)c2C(=O)O)c1 was read as NPSR antagonist -9%, 12-hLO inh -1%, HTT cytoprotect 42%[10 µM], PNC inhibitor -98* and HTT aggregate -3%.
`COc1ccc(N2CCN(Cc3nnc(-c4cccc(Br)c4)o3)CC2)cc1` gave IMPase inh -2.
CSc1sc(C(=O)NC(=O)NCc2ccncc2)c(C)c1-c1ccon1 was read as NPSR antagonist 31%, HTT cytoprotect 3%[10 µM] and HTT aggregate -25%[9.22 µM].
